The text below walks through data of PubChem BioAssay (EPA / NIEHS).

Active and inactive are the calls of the source. How the source made its calls: active means hit-call score of the fitted dose curve at least 0.9, where 1 is the maximum; inactive means score below 0.9.

The test can be described thus: Tanguay_ZF_120hpf_MUSC: Oregon State University Tanguay Lab 120 Hour Post-fertilization zebrafish Assay for Muscle Malformation (AID 2284401). Here is the method:
Tanguay_ZF_120hpf is a whole embryo, multiplexed endpoint assay using zebrafish larvae exposed for 120 hours post fertilization on a 96-well plate.Tanguay_ZF_120hpf_MUSC is one of one assay component(s) measured or calculated from the Tanguay_ZF_120hpf assay. It is designed to make measurements of zebrafish development as detected with brightfield microscopy of developing zebrafish embryos.Data from the assay component Tanguay_ZF_120hpf_MUSC was analyzed into 1 assay endpoints. This assay endpoint, Tanguay_ZF_120hpf_MUSC, was analyzed in the positive analysis fitting direction relative to DMSO as the negative control and baseline of activity. Using a type of morphology reporter, gain-of-signal activity can be used to understand changes in developmentals as they relate to the whole embryo. To generalize the intended target to other relatable targets, this assay endpoint is annotated to the zebrafish development intended target family, where the subfamily is myogensis.
Zebrafish husbandry: Tropical 5D wild-type adult zebrafish were housed in at an approximate density of 1000 per 100 gallon tank at the Sinnhuber Aquatic Research Laboratory, Oregon State University, Corvallis, OR. Each tank was kept at standard laboratory conditions of 28C on a 14-h light/10-h dark photoperiod in fish water consisting of reverse osmosis water supplemented with a commercially available salt (Instant Ocean). Spawning funnels were placed into the tanks the night prior, and embryos were collected and staged. To increase bioavailability, the chorion was enzymatically removed using pronase (63.6mg/ml, >/= 3.5U/mg, Sigma-Aldrich: P5147) at 4 hours post fertilization (hpf) using a custom automated dechorionator.Chemical exposures: Six hpf dechorionated embryos were placed 1 embryo per well in a 96-well plate prefilled with 90 ul of EM using automated embryo placement systems (AEPS). Ten microliters of each row of dilution plate 2 was added to 2 exposure plates. The final DMSO concentration used was 0.64% (vol/vol). Thirty-two embryos were also exposed to 5uM trimethyltin chloride (positive control). Plates were sealed to prevent evaporation and foil covered to reduce light exposure and kept in a 28C incubator. Embryos were statically exposed until 120 hpf. At 24 hpf, embryos were assessed for photomotor response using a custom photomotor response analysis tool (PRAT) and for developmental toxicity endpoints (MO24: mortality at 24 hpf, DP: developmental progression, SM: spontaneous movement, and NC: notochord distortion). At 120 hpf, locomotor activity was measured using Viewpoint Zebralab and assessed for 13 endpoints. Zebrafish acquisition and analysis program (ZAAP), a custom program designed to inventory, acquire, and manage zebrafish data, was used to collect developmental endpoints as either present or absent (i.e., binary responses were recorded). If mortality occurred for an embryo (at either 24 or 120 hpf), the non-mortality endpoints were not measured.
Take `FC(F)(F)C(F)(F)C(F)(F)C(F)(F)CCI`: the outcome was inactive.
On the same count and under the same terms, the value for `O=C(O)C(F)(F)C(F)(F)C(F)(F)C(F)(F)C(F)(F)C(F)(F)C(F)(F)C(F)(F)C(F)(F)C(F)(F)C(F)(F)C(F)(F)F` was “inactive”; that for `O=C(O)C(F)(OC(F)(F)C(F)(OC(F)(F)C(F)(OC(F)(F)C(F)(F)C(F)(F)F)C(F)(F)F)C(F)(F)F)C(F)(F)F` (stereo not given) was “inactive”; that for `C=C(C)C(=O)OCCC(F)(F)C(F)(F)C(F)(F)C(F)(F)C(F)(F)C(F)(F)F` was “inactive”.
With `O=C(O)C(F)(F)C(F)(F)C(F)(F)F`, the outcome was inactive.
On to `O=C(O)C(F)(F)C(F)(F)C(F)(F)C(=O)O`, for which the call was inactive.
On the same count and under the same terms, the value for `O=C(Cl)C(F)(F)C(F)(F)C(F)(F)C(=O)Cl` was “inactive”; that for `FC(F)(F)C(F)(F)C(F)(F)C(F)(F)C(F)(F)C(F)(F)CC1CO1` (stereo not given) was “inactive”.
Same read-out and setting: the value for `FC(F)C(F)(F)COCC1CO1` (stereo not given) was “inactive”.
On the same count and under the same terms, the value for `Cc1ccc(S(=O)(=O)OCC(F)(F)C(F)(F)C(F)(F)C(F)(F)C(F)(F)C(F)F)cc1` was “inactive”; that for `OCCCC(F)(F)C(F)(F)C(F)(F)C(F)(F)C(F)(F)C(F)(F)C(F)(F)C(F)(F)F` was “inactive”.
`O=P(O)(O)OCCC(F)(F)C(F)(F)C(F)(F)C(F)(F)C(F)(F)C(F)(F)F`: the call was inactive.
For `OC(O)(C(F)C(O)(O)C(F)(F)F)C(F)(F)F`, the compound was classed as inactive.
With `OCC(F)(F)C(F)(F)C(F)(F)C(F)(F)C(F)(F)C(F)(F)C(F)(F)C(F)(F)C(F)(F)C(F)(F)C(F)(F)F`, the call was inactive.
On the same count and under the same terms, to `OC(O)C(F)(F)C(F)(F)F` belongs “inactive”; to `O=P(O)(O)CCC(F)(F)C(F)(F)C(F)(F)C(F)(F)C(F)(F)C(F)(F)C(F)(F)C(F)(F)F`, “inactive”; to `O=C(O)C(F)(F)C(F)(F)C(F)(F)C(F)(F)C(F)(F)C(F)(F)C(F)(F)C(F)(F)C(F)(F)C(F)F`, “inactive”.
In the case of `FC(F)(F)C(F)(F)C(F)(F)N(C(F)(F)C(F)(F)C(F)(F)F)C(F)(F)C(F)(F)C(F)(F)F`, the compound was classed as inactive.
On to `FC(F)(F)C(F)(F)C(F)(F)CI`, for which the call was inactive.
On to `CN(CCO)S(=O)(=O)C(F)(F)C(F)(F)C(F)(F)C(F)(F)C(F)(F)C(F)(F)C(F)(F)C(F)(F)F`, for which the compound was classed as inactive.
On the same count and under the same terms, to `OCCCCC(F)(F)C(F)(F)C(F)(F)C(F)(F)F` belongs “inactive”; to `O=C(CC(=O)C(F)(F)C(F)(F)C(F)(F)F)c1cccs1`, “inactive”.
As for `OCCCC(F)(F)C(F)(F)C(F)(F)C(F)(F)C(F)(F)C(F)(F)C(F)(F)F`, the call was inactive.
As to `C[Si](Cl)(Cl)CCC(F)(F)C(F)(F)C(F)(F)C(F)(F)C(F)(F)C(F)(F)F`, the result was inactive.
On the same count and under the same terms, the value for `FC(F)(F)C(F)(F)C(F)(F)C(F)(F)C(F)(F)C(F)(F)C(F)(F)I` was “inactive”; that for `NCC(F)(F)C(F)(F)C(F)(F)C(F)(F)F` was “inactive”; that for `NC(=O)C(F)(F)C(F)(F)C(F)(F)C(F)(F)F` was “inactive”.
In the case of `FC(F)(F)COC(OCC(F)(F)F)OCC(F)(F)F`, the call was inactive.
As to `NS(=O)(=O)C(F)(F)C(F)(F)C(F)(F)C(F)(F)C(F)(F)C(F)(F)F`, the compound was classed as inactive.
`O=C(O)C(F)(F)C(F)(F)OC(F)(F)F`: the compound was classed as inactive.
On the same count and under the same terms, the value for `C[N+](C)(C)CCCNS(=O)(=O)C(F)(F)C(F)(F)C(F)(F)C(F)(F)C(F)(F)C(F)(F)C(F)(F)C(F)(F)F` was “inactive”.
Still for that read-out and setting: to `NC(O)(C(F)(F)F)C(F)(F)F` belongs “inactive”; to `CCOC(=O)CC(=O)C(F)(F)C(F)(F)F`, “inactive”.
Same read-out and setting: to `NC(=O)C(F)(F)C(F)(F)C(F)(F)F` belongs “inactive”; to `FC(F)(F)C(F)(F)C(F)(F)C(F)(F)C(F)(F)C(F)(F)C(F)(F)CCI`, “inactive”; to `O=S(=O)(OCCOC(F)(F)F)C(F)(F)F`, “inactive”.
For `CCN(CCO)S(=O)(=O)C(F)(F)C(F)(F)C(F)(F)C(F)(F)C(F)(F)C(F)(F)C(F)(F)C(F)(F)F`, the compound was called inactive.
As a reminder, the AC50 is the concentration giving half of the maximal activity seen. Take `O=C(O)C(F)(F)C(F)(F)C(F)(F)C(F)(F)C(F)(F)C(F)(F)C(F)(F)C(F)(F)Cl`: the AC50 is 39.3 µM (active).
Turning to `O=C(O)C(F)(F)C(F)(F)F`, the call was inactive.
For `OCC(O)CC(F)(F)C(F)(F)C(F)(F)C(F)(F)F` (stereo not given), the call was inactive.
